Drawing on PubChem BioAssay AID651995 (Sanford-Burnham Center for Chemical Genomics, 2013), this text covers inhibition for one compound.

Out of some 2,500 compounds screened, about 480 (19%) were called active.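 How the source made its calls: active means mean inhibition above about 25% (limit read from the data); inactive means the rest.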 Shown is part of a subset that was picked to be rich in actives.

The assay is described as follows: inhibitors of Wnt3a-driven luciferase in Wnt-LIGHT cells – cell-based, luminescence, single concentration, counter-screen for Gli-SUFU antagonist project, confirmation (AID 651995). The note with it: Wnt3a-driven luciferase reporter, at 6.25 µM, stronger effect = higher value.
As for `CCOc1cccc(=NC2CCCCC2)c2c(C)[nH]c(C)c12`, the inhibition was 26.5% (active).
